Source: PubChem BioAssay
TAR Tat displ: TAR RNA-Tat peptide displacers, HIV-1, primary screen, biochemical, FRET, FAM/TAMRA-labeled Tat. actives 0.6% (n = 100,000). HIV-1 TAR RNA, Tat peptide displacement FRET; active compounds read high. AID 1259389, 2018. z-score (test concentration not listed); active means z-score of 3 or more in at least 2 runs
CDC25B CDK2 inh: primary biochemical HTRF screen for blockers of M-phase inducer phosphatase 2 binding to CDK2/cyclin A. HTRF CDC25B-CDK2/CyclinA binding, anti-His/anti-Flag; active compounds read high. z-score (concentration not given with the values). actives 0.72% (n = 94,000). AID 1259370, 2018; in the data active means z-score above about 3.2
Starred values were filed as active, the others as inactive; nt = no result shown. Shown are actives, neighbours in structure and some others; about 0.93% of the full set was active somewhere.

SMILES | TAR Tat displ | CDC25B CDK2 inh
Cc1ccc(-c2csc(Nc3ccc(S(N)(=O)=O)cc3)n2)cc1 | 1.99 | -0.94
Cc1cc2nc(CSc3nnc(N)s3)c(=O)[nH]c2cc1C | -1.4 | nt
COc1cccc(-c2nc(=S)c3c([nH]2)Oc2c(cccc2OC)C3)c1O | 35.1* | 7.38
N#CC1=C2SCN(C3CCCC3)CN2C(=O)CC1c1ccc(Cl)cc1 (stereo unspecified) | 0.27 | 0.82
Cc1ccc(NC(=O)Nc2nnc(CC(=O)Nc3cccc(C)c3)s2)cc1 | nt | 0.22
CCc1ccc(S(=O)(=O)c2cnc3ccc(OC)cc3c2N2CCCC2)cc1 | -2.4 | 5.36
CSc1ccc(-c2nc3cnccn3c2NC2CCCCC2)cc1 | 1.18 | -1.01
O=C(O)c1cccc(O)c1O | 9.56* | nt
CCNc1cc(N2CCN(C(=O)c3ccco3)CC2)c2noc3c2c1C(=O)c1ccccc1-3 | 2.58 | -1.55
O=C(Cn1cnc(S(=O)(=O)N2CCCC2)c1)N(Cc1cccs1)C1CCCC1 | 0.7 | nt
COc1cccc(-c2noc3ncnc(NCc4ccccn4)c23)c1 | 0.46 | nt
Cc1ccc(C2=NS(=O)(=O)N(C)C(C(=O)Nc3cc(C)on3)=C2)cc1 | 1.56 | -1.58
O=C(O)CN(CC(=O)O)CC(=O)O | nt | 3.65*
COC(=O)c1ccc([C@@H]2Nc3ccc(C(=O)O)cc3[C@@H]3C=CC[C@@H]32)cc1 | 7.41* | 0.2
CC(C)(C)C1CCc2c(sc3nc(CCC(=O)N4CCC(C(N)=O)CC4)[nH]c(=O)c23)C1 (stereo unspecified) | 0.16 | nt
Oc1ccc(Cl)cc1Cc1cc(Cl)ccc1O | 0.6 | nt
CCOC(=O)CSc1ccc2nnc(-c3ccc(C)cc3)n2n1 | nt | -1.02
N#Cc1ccc(-c2cc(C(=O)O)c3c(ccc4ccccc43)n2)cc1 | nt | 12.4*
CC(C)(CO)NCc1cc(Br)ccc1OCc1ccccc1 | -0.65 | 0.31
O=C(Nc1ccc(-c2nc3ccccc3o2)cc1)c1nc(-n2cnnc2)ccc1Br | 7.19* | nt
O=C(C1CC2CCCN2C12C(=O)Nc1ccccc12)N1CCCCC1 (stereo unspecified) | 0.97 | -1.41
N/C(CS(=O)(=O)c1ccc(F)cc1)=N\OC(=O)Nc1cc(Cl)cc(Cl)c1 | nt | -0.91
CC(C)CCOc1ccc(C(C)(O)C(CN2CCOCC2)c2ccccc2)cc1 (stereo unspecified) | 2.78 | nt
CSc1nn(CC(=O)Nc2ccccc2F)c(N)c1S(=O)(=O)c1ccc(Cl)cc1 | 0.44 | nt
COCCNS(=O)(=O)c1cc2c3c(c1)C(C)C(=O)N3CCC2 (stereo unspecified) | 0.14 | nt
SMILES | TAR Tat displ | CDC25B CDK2 inh
COc1ccc(NC(=O)C(C)Sc2nnc(Cc3c(C)nc4ccccn4c3=O)n2C)cc1 (stereo unspecified) | -0.14 | 16*
Cc1sc2ncn(CC(=O)N3CCCC3)c(=O)c2c1S(=O)(=O)N1CCCCC1 | nt | 0.27
Cc1sc2ncn(CC(=O)N3CCCCC3C)c(=O)c2c1S(=O)(=O)N1CCN(C)CC1 (stereo unspecified) | nt | 16.5*
COc1ccccc1N1CSC2=C(C#N)C(c3ccccc3)CC(=O)N2C1 (stereo unspecified) | -2.24 | 4.93*
CC(C)N(C(=O)Cc1c(O)c2ccccc2[nH]c1=O)C(C)C | 1.39 | nt
COc1ccc(/C(=C\c2ccc(Cl)cc2)C(=O)O)cc1OC | nt | -0.42
CCOc1ccc(N2CSC3=C(C#N)C(c4cccs4)CC(=O)N3C2)cc1 (stereo unspecified) | -1.66 | 4.05*
CCN(CC)C(=O)Cn1c(=O)n(CC2CCC(C(=O)NC(C)C)CC2)c(=O)c2sccc21 (stereo unspecified) | -0.73 | nt
CCc1nnc(NC(=O)Cn2c(=O)sc3ccccc32)s1 | nt | -0.08
CCCSc1nc2c(c(=O)[nH]1)C(c1ccc(O)c(O)c1)CC(=O)N2 (stereo unspecified) | 8.46* | 7.82*
CCOC(=O)N1CCN(C(=O)Nc2c[nH]c3ccccc3c2=O)CC1 | -1.36 | -1.47
CCN(Cc1cc(=O)n2c(C)csc2n1)c1ccccc1 | 5.1* | nt
Cc1occc1-c1nnc(SCC(=O)Nc2ccc(Cl)cc2)o1 | 3.78 | 10.2*
CCOc1ccc(-n2nnc3c(sc4nc(C)ccc43)c2=O)cc1 | 1.35 | -0.35
CC1CC(C)CN(c2cc(NCC(=O)O)c3c4c(onc24)-c2ccccc2C3=O)C1 (stereo unspecified) | -5.77 | 12.3*
COC(=O)c1c(OC)cc2c(c1C)Oc1c(Cl)c(OC(C)=O)c(Cl)c(C)c1C(=O)O2 | -0.25 | nt
CC(=O)c1ccc(NC(=O)CSc2nnc(-c3ccc4ccccc4c3)n2C)cc1 | nt | 6.91*
COc1cc(OC)cc(C(=O)Nc2nc3c(s2)Cc2cc(OC)ccc2-3)c1 | -0.26 | -0.69
Nc1nonc1C(=O)NCCNCc1ccc(Br)cc1 | 0.72 | -1.08
CS(=O)(=O)Nc1nc2ccc(NC(=O)CN3C(=O)COc4ccc(Cl)cc43)cc2s1 | -0.98 | nt
CC1CCCCC1NC(=O)c1csc2c1CCCC2 (stereo unspecified) | -0.66 | -1.17
Cc1cc(C)cc(NC(=O)NCc2c(-n3cccc3)sc3c2CCCC3)c1 | 0.31 | -0.2
